Sampled rows, rich in hits. Any-hit rate of the full collection: about 4.6%.
Marburg entry inh – Marburg virus entry inhibition; actives 1.8% (n = 300,000); Marburg virus pseudotyped entry inhibition, cell reporter; Potency, µM (highest dose often 37.8 µM), actives largely listed as inhibitors; calls by dose curve; tested in HEK293 cells
Lassa entry inh – inhibitors of Lassa virus binding or cell entry. actives 1.2% (n = 300,000). Potency, µM (highest dose often 37.9 µM), usual class: inhibitors. Lassa virus pseudotype entry inhibition, cell reporter. AID 540256; calls by dose curve; tested in HEK293 cells; further: nearly all actives have a fitted effect of over 50% in size
Vaccinia Venus – inhibitors of vaccinia virus (Venus reporter). Vaccinia virus Venus reporter expression, fluorescence. Potency, µM (series often up to 36.5 µM), actives largely listed as inhibitors. actives 0.46% (n = 330,000). AID 720580; calls by dose curve; tested in A549 cells; further: nearly all actives have a fitted effect of over 30% in size
HCV inhibitor – inhibitors of hepatitis C virus infection | Potency, µM (titrated, usually from 41.8 µM), usual class: inhibitors | Huh7.5.1 HCVcc-Cre infection, luciferase reporter, 44 h | actives 3.4% (n = 340,000); active means well fitted inhibition curve with a large enough effect; inconclusive means small, poorly fitted or top-dose-only effect, or another doubt; inactive means no such curve, though single readings can be large or run the other way
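Cells seeded at 1,000/well and cultured 4 h, then compounds added followed by HCVcc-Cre virus (~0.5 moi). After 44 h further culture, luciferase substrate was added, plates held 15 min at room temperature, and luminescence read for 15 sec.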
VACV mCherry inh – vaccinia inhibition (mCherry reporter); Potency, µM (top dose mostly 36.5 µM), actives largely listed as inhibitors; actives 0.63% (n = 310,000); Vaccinia virus mCherry reporter infection, fluorescence; calls by dose curve; tested in A549 cells; further: nearly all actives have a fitted effect of over 35% in size
A number is an active result; – = inactive; ? = inconclusive; · = not tested or not shown; [ ] = remark or other dose.

SMILES	Marburg entry inh	Lassa entry inh	Vaccinia Venus	HCV inhibitor	VACV mCherry inh
COc1ccc(COC(=O)N/N=C2/C[C@@H](O)[C@@H](O)[C@@H]3[C@@H]4C(=O)N(Cc5ccccc5)C(=O)[C@H]4CC[C@H]23)cc1	–	·	·	·	·
CCN1CCN(c2c(/C=C3\SC(=S)N(Cc4ccco4)C3=O)c(C)c(C#N)c(=O)n2C)CC1	13µM	?	–	2.2µM	–
CCCCn1c(O)c(C(CC)=Nc2ccc(C(=O)O)cc2)c(=O)[nH]c1=O	–	–	–	–	–
Cc1oc(-c2ccc(C(=O)N(C)Cc3ccccc3)cc2)nc1CN1CCc2ccccc21	·	–	–	·	–
CCOc1ccccc1NC(=O)Nc1ccc2c(c1)CCC2	·	·	·	13µM	·
Fc1ccc(NC(=S)N2CCCN(c3ccc(C(F)(F)F)cn3)CC2)c(F)c1	·	·	·	0.501µM	·
CCCN(CCC)CCNC(=O)c1cc(Sc2ccc(Cl)cc2)nc2ccccc12	·	?	–	·	?
O=C(NCc1ccc(Cl)cc1)c1ccc(NC(=O)N2CC3CCCN3c3ccccc32)cc1 (stereo not drawn)	–	–	–	·	–
O=C(CSc1nc2c([nH]c3ccccc32)c(=O)n1-c1ccccc1)Nc1cccc(C(F)(F)F)c1	·	?	–	·	–
CCOc1ccc(-c2cn3ccccc3n2)cc1	3.5µM	?	?	–	–
O=S1(=O)CCOC[C@H](c2ccccc2)N1Cc1ccc(Cl)c(Cl)c1	·	·	–	·	–
Cn1c(=O)c(-c2ccccc2)nn2c3ccccc3nc12	–	–	–	–	–
CC(=O)Nc1cc(OC(C)=O)c2nonc2c1OC(C)=O	?	?	7.9µM	?	7.9µM
COc1cc2c3c(n(C)c(=O)c2cc1OC)-c1cc2c(cc1C3=O)OCO2	0.56µM	?	–	?	–
CCOC(=O)c1c(NC(=O)CSc2nnc(C)s2)sc2c1CCCCC2	?	–	–	10µM	?
COc1ccc(NC(=O)COc2ccc(S(=O)(=O)NC3CCCCC3)cc2)c(OC)c1	–	–	–	·	–
O=C(CCNC(=O)c1ccc(Br)cc1)NC1CCCc2ccccc21 (stereo not drawn)	2.2µM	7.1µM	–	–	?
Cc1ccc(N(C(=O)c2snc(C(N)=O)c2N)C(C(=O)NCCC(C)C)c2ccco2)cc1 (stereo not drawn)	·	·	·	32µM	·
CC(=O)Nc1ccc(NC(=O)c2c(C)nn(Cc3ccccc3Cl)c2C)cc1	?	–	–	–	–
COC(=O)c1sccc1S(=O)(=O)N(CC(=O)Nc1c(C)cccc1C)c1ccc(C)c(C)c1	·	?	–	·	–
COc1ccc(OC)c(N/C=C/C(=O)c2ccccc2)c1	1µM	?	–	–	–
Cn1c(NC(=O)c2ccccc2NC(=O)C(C)(C)C)nc2ccccc21	·	·	?	7.1µM	?
CCc1ccc(OCCn2c(C3CC(=O)N(Cc4ccc(F)cc4)C3)nc3ccccc32)cc1 (stereo not drawn)	?	–	11µM	·	?
O=S1(=O)N[C@@H](Cc2ccccc2)COc2cccc(N3CCCCC3)c21	·	–	·	·	·
CC(=O)c1cc2c(cc1NS(=O)(=O)c1ccccc1)OCO2	–	–	·	–	·
SMILES	Marburg entry inh	Lassa entry inh	Vaccinia Venus	HCV inhibitor	VACV mCherry inh
CCOc1ccc(C(=O)c2oc3ccccc3c2NC(=O)Cc2coc3cc(C)cc(C)c23)cc1	–	–	–	·	–
COc1ccc(NC(=O)/C(Cl)=C(/Cl)S(=O)Cc2ccccc2Cl)cn1 (stereo not drawn)	?	?	2.8µM	2.8µM	2µM
COc1ccc(C2CC(C(F)(F)F)n3nc(C(=O)NCc4c(C)nn(C)c4C)c(Cl)c3N2)cc1 (stereo not drawn)	10µM	–	?	?	?
C=CCN(c1ccccc1)S(=O)(=O)c1cccc(C(=O)Nc2ccc(N3CCOCC3)cc2)c1	?	?	?	7.1µM	?
CCc1ccc(N/C(SCc2ccccc2C)=C(/C#N)C(=O)NCc2ccco2)cc1	?	8.2µM	·	?	·
COc1ccc(C(=O)Oc2ccc(F)cc2C(=O)/C=C/c2ccc(OC)c(OC)c2)cc1	–	?	–	–	–
CCOc1ccc(Cl)cc1/C=N/O	–	–	–	?	–
Cc1ccc(Cl)cc1N1CCN(S(=O)(=O)c2ccc3c(c2)CCCN3C(=O)C2CCC2)CC1	·	?	–	·	–
COc1ccc(C(=O)NCC2Cc3cc(C)cc(-c4cc(C(C)=O)ccc4F)c3O2)c(OC)c1OC (stereo not drawn)	·	·	–	·	–
CN(C)CC1CCC/C(=C\c2ccc(OC(=O)c3ccc(Cl)cc3)cc2)C1=O (stereo not drawn)	?	?	?	11µM	–
CC1CCN(Cc2c(C(=O)N/N=C/c3cc(Br)ccc3O)nnn2-c2nonc2N)CC1	2µM	?	?	3.55µM	?
Cc1nn(Cc2ccc(Cl)c(Cl)c2)c(C)c1NC(=O)c1sc2ccccc2c1Cl	–	?	–	22µM	?
COc1ccc(/C=C/C=N/NC(=O)COc2ccc(OC)cc2)cc1	–	0.79µM	–	–	–
CCCSc1ncc(Cl)c(C(=O)Nc2sc(C(C)=O)c(C)c2C(=O)OCC)n1	–	–	–	·	–
O=C(O)c1ccc(S(=O)(=O)/N=C2\C=C(Nc3ccccc3F)C(=O)c3ccccc32)cc1	?	?	?	10µM	?
C=CCN1C(=S)N=NC1c1ccccc1 (stereo not drawn)	–	·	·	·	·
Oc1ccc(CN2CCCCC2)c2cccnc12	?	–	?	6.31µM	–
O=C(Nc1ccc2nc3n(c(=O)c2c1)CCCCC3)c1ccccc1[N+](=O)[O-]	·	·	–[7.34 µM]	?	–[7.34 µM]
Cc1cc(/C([O-])=C(/C(=S)Nc2ccc(F)cc2)[n+]2ccccc2)c(C)n1-c1ccc(F)cc1	–	–	·	14µM	·
CCOP(=O)(OCC)c1nc(-c2ccc(Cl)cc2Cl)oc1N1CCCCC1	?	6.3µM	–	?	–
CCOc1cc(CNCCc2c[nH]c3ccccc23)cc(Cl)c1OC	?	–	–	10µM	–
CCOc1ccccc1CN1CCCC(c2nc(C)ncc2-c2ccc(F)cc2)C1 (stereo not drawn)	·	·	–	·	–
O=c1c2cc(NC(=S)N3CCC(N4CCCCC4)CC3)ccc2nc2n1CCCCC2	–	–	–	–	–
COC(=O)c1cc(CNC(=O)c2ccccc2OC)cc(NC(=O)c2ccccc2F)c1	·	·	–	·	–
CCCCn1cc2c(c1-c1ccc(Cl)cc1)c(=O)n(C)c(=O)n2C	?	–	–	·	–
SMILES	Marburg entry inh	Lassa entry inh	Vaccinia Venus	HCV inhibitor	VACV mCherry inh
COc1ccccc1N1CCN(c2nc(CNC(=O)c3ccc(C)c(C)c3)nc3ccccc23)CC1	·	·	–	·	–
Cc1ccc(CN2CCOc3ccc(CN4CCN(CCO)CC4)cc3C2)s1	·	·	–	·	–
O=C(C[N+]12CCCc3cccc(c31)CCC2)c1ccccc1	·	·	?	·	–
COc1ccc(-c2nc(CS(=O)(=O)CC(=O)Nc3ccc(Cl)cc3)c(C)o2)cc1	–	·	–	10µM	–
CCn1c2ccccc2c2cc(CN3CCN(Cc4ccc(Cl)cc4)CC3)ccc21	·	?	–	·	–
COc1ccc(C(NC(C)=O)c2ccc3cccnc3c2O)c(OC)c1 (stereo not drawn)	?	6.3µM	?	5µM	·
CC(C)C(=O)N[C@H]1CCCN1C(=O)C=Cc1ccccc1	–	?	·	·	·
COc1cccc(C(NC(C)=O)c2nc(-c3cccc4cccnc34)cs2)c1 (stereo not drawn)	·	·	–	·	–
COc1cc(C(=O)COC(=O)c2cc([N+](=O)[O-])ccc2N2CCOCC2)ccc1OC(F)F	–	–	–	1.1µM	–
CN1CCSc2ccc(C(=O)Nc3ccc(Cl)cc3)cc21	?	–	–	–	–
c1ccc2c(NCCc3c[nH]c4ccccc34)c3ccccc3nc2c1	·	·	8.91µM	14.1µM	?

Screening results deposited in PubChem BioAssay by National Center for Advancing Translational Sciences (NCATS).
